Bioassay records from PubChem.
SRC1 TRFRET art – TR-FRET artefact, counter-screen to PPARgamma/SRC-1 agonist assay. TR-FRET detection artefact counter-screen, emission ratio; active compounds read high. TR-FRET ratio at 8 µM. 99,000 compounds, 0.34% hits; in the data active = TR-FRET ratio above about 2300
PPARg SRC1 recr – agonists of human PPARgamma SRC-1 coactivator recruitment | activation, % at 8 µM | PPARgamma-SRC-1 coactivator recruitment biochemical assay | P37231 | 200,000 compounds, 0.41% hits; in the data active = activation above about 19%
Target sequence (P37231 whole entry, looked up): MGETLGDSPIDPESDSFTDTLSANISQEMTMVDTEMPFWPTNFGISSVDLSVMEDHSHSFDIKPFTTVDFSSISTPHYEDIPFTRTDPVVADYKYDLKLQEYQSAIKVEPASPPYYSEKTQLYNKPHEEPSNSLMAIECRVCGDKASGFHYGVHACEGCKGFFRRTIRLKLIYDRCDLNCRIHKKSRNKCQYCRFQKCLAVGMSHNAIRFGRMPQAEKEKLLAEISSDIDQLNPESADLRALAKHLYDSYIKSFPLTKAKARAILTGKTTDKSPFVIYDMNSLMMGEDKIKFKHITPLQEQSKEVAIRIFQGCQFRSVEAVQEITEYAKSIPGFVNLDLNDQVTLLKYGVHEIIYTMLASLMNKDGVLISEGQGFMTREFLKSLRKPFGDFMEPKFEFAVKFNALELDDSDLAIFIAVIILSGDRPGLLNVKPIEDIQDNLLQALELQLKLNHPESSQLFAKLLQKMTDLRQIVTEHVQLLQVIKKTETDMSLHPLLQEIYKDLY
PPARg SRC-3 ag – PPARgamma-driven SRC-3 recruitment agonism. P37231. 200,000 compounds, 0.26% hits. biochemical PPARgamma/SRC-3 coactivator recruitment assay. AID 731. activation, % at 8 µM; in the data active = activation above about 23%
SRC3 TRFRET art – flags TR-FRET format artefacts in PPARgamma SRC-3 recruitment agonist screen | TR-FRET artefact counter-screen, PPARgamma/SRC-3 format; active compounds read high | TR-FRET ratio at 8 µM | 99,000 compounds, 0.39% hits | AID 1048; in the data active = TR-FRET ratio above about 2000
PPARg SRC-2 ag – agonists of SRC-2 recruitment by human PPARgamma; P37231; PPARgamma LBD-SRC-2 recruitment, biochemical; activation, % at 8 µM; 200,000 compounds, 0.34% hits
TR-FRET SRC-2 ct – counter-screen for PPARgamma SRC-2 recruitment agonists: TR-FRET artefact; active compounds read high; TR-FRET ratio at 8 µM; 200,000 compounds, 0.4% hits; AID 1049; in the data active = TR-FRET ratio above about 2000
PPARg SRC2 ag – confirmation of agonists of SRC-2 recruitment by human PPARgamma. 790 compounds, 52% hits. AID 1297. biochemical SRC-2 recruitment by PPARgamma. shares compounds with PPARg SRC-3 ag. activation, % at 8 µM
PPARg SRC1 ag – confirmation of agonists of SRC-1 recruitment by human PPARgamma. PPARgamma–SRC-1 coactivator recruitment biochemical assay. activation, % at 8 µM. 790 compounds, 43% hits. shares compounds with PPARg SRC-3 ag. AID 1300; in the data active = activation above about 20%
PPARg SRC3 conf – confirmation of agonists of SRC-3 recruitment by human PPARgamma; shares compounds with PPARg SRC-3 ag; biochemical PPARgamma-SRC-3 coactivator recruitment, agonist mode; activation, % at 8 µM; 790 compounds, 29% hits; in the data active = activation above about 24%
A number is an active result; n = inactive; x = no result given; ! = not active in a repeat. The list is not random: actives were taken first. Their share in the collection is about 0.84%. Cut-off read from the data, not from the text of the source, unless noted: active = activation above about 22%; inactive = the rest.

SMILES	SRC1 TRFRET art	PPARg SRC1 recr	PPARg SRC-3 ag	SRC3 TRFRET art	PPARg SRC-2 ag	TR-FRET SRC-2 ct	PPARg SRC2 ag	PPARg SRC1 ag	PPARg SRC3 conf
CC(=O)c1cccc(S(=O)(=O)N2CCN(c3nc4cc(C)cc(C)c4cc3C#N)CC2)c1	x	25.7	38.7	x	n	n	n	n	n
O=c1c2c(-c3cccs3)csc2[nH]c(=S)n1-c1ccccc1	x	65	82	x	43	2587	63	48	42
CCN(CC)c1ccc(C=Nc2ccc(N(C)C)cc2)c(O)c1	x	24	98	x	78	2498	n	n	n
O=C(Nc1ccncc1)c1cncc(Br)c1	x	n	n	x	n	n	x	x	x
NS(=O)(=O)c1ccc(NC(=O)CSc2nc3ccccc3[nH]2)cc1	n	n	n	n	n	n	x	x	x
O=C(Nc1nc(-c2ccc(S(=O)(=O)N3CCCCCC3)cc2)cs1)c1ccccc1	x	21.0	n	x	n	2426	52.3	38.6	33.3
CC(Sc1cnc2ccccc2n1)C(=O)O (centres undefined)	x	n	n	x	26	n	n	n	n
CCCCNC(=O)[C@H](CSCc1ccccc1)N1Cc2ccccc2C1=O	n	n	n	n	n	n	x	x	x
C#CCn1cc(/C=N/Nc2nc3ccccc3[nH]2)c2ccccc21	2389	n	n	n	30	n	n	n	n
CC(=NCc1cccc(Cl)c1)c1nc(-c2ccco2)oc1O	n	n	n	n	n	n	x	x	x
COc1c(O)ccc(C2NC(=O)NC(C)=C2C(=O)Nc2ccccc2C)c1[N+](=O)[O-] (centres undefined)	n	n	n	n	n	n	x	x	x
O=C(C1=C(O)C(=O)N(CCCN2CCOCC2)C1c1ccncc1)c1cc2ccccc2o1 (centres undefined)	2425	23	n	2068	n	n	25	n	n
CCOc1ccc(OCC)c(NC(=O)Nc2ccc3c(c2)N(C)C(=O)CS3)c1	x	n	n	x	n	n	x	x	x
COc1cccc(OC)c1C(=O)Nc1nnc(-c2cccs2)s1	2546	31	n	2204	28	n	27	21	n
Cc1ccc(CNC(=O)CSc2c3c(nc4cc(Cl)ccc24)CCCC3)o1	x	n	n	x	28	n	27	n	n
O=C1CC(Sc2nnc(-c3ccccc3)o2)C(=O)N1c1ccccc1 (centres undefined)	x	20	31	x	39	n	28	21	n
O=C(CSc1c2c(nc3ccccc13)CCCC2)NCc1ccco1	n	21	n	n	n	n	n	n	n
COC(=O)c1ccc(C2C(C(=O)c3cc4ccccc4o3)=C(O)C(=O)N2CCCN(C)C)cc1 (centres undefined)	x	22	29	x	n	n	25	22	n
COc1cccc(C(=O)N=c2sc3cc(S(C)(=O)=O)ccc3n2C)c1	n	27	n	n	n	n	n	n	n
Cc1cc2ncn(C(=O)N3CCCCCC3)c2cc1C	x	n	n	x	n	n	x	x	x
Cc1cccc(OCCCN2C(=O)C(=O)c3cc(C)ccc32)c1	n	n	n	n	n	n	x	x	x
COc1ccc(CNC(=O)CSc2cc(=O)n(C)c3ccccc23)cc1	2843	40	24	2050	26	2425	37	24	24
CC(Sc1ccc2ccccc2n1)C(=O)O (centres undefined)	x	30!	37	x	23	2286	26	n	n
C#CCn1c(=NC(=O)c2ccc(Br)s2)sc2cc(NC(C)=O)ccc21	n	n	n	n	n	n	x	x	x
COc1ccc(C(=O)NC(=S)NNC(=O)CNC(=O)C2CCCCC2)cc1	n	n	n	n	n	n	x	x	x
SMILES	SRC1 TRFRET art	PPARg SRC1 recr	PPARg SRC-3 ag	SRC3 TRFRET art	PPARg SRC-2 ag	TR-FRET SRC-2 ct	PPARg SRC2 ag	PPARg SRC1 ag	PPARg SRC3 conf
Cc1[nH]c2ccccc2c1/C=C/c1cc[n+](C)cc1	x	25	n	x	n	n	n	n	n
COCCNc1nc(-c2ccc(OC)cc2)c(-c2ccc(OC)cc2)s1	n	n	n	n	n	n	x	x	x
COc1cccc2c1C(=O)c1c(O)c3c(c(O)c1C2=O)C[C@@](O)(C(=O)CO)C[C@@H]3O[C@H]1C[C@H](N)[C@H](O)[C@H](C)O1	n	28	n	n	n	n	n	n	n
C=CCOc1c(Cl)cc(CNc2ccc(C)c(Cl)c2)cc1OC	x	n	n	x	n	n	x	x	x
CCN(CC)S(=O)(=O)c1cccc(-c2n[nH]c(=S)n2C)c1	n	n	n	n	n	n	x	x	x
Cc1ccc2nc(N3CCN(S(=O)(=O)c4ccc5c(c4)OCCO5)CC3)c(C#N)cc2c1	x	31	45	x	22	3423	n	n	n
O=C1c2cccc(Cl)c2C(=O)c2c1cccc2N1CCCC1	x	n	n	x	n	n	x	x	x
Cc1cc(C)nc(-n2nc(C)cc2NC(=O)CN2CCc3ccccc3C2)n1	x	n	n	x	n	n	x	x	x
O=C(O)CCN1C(=O)c2ccc(NC(=O)Cc3ccc(Cl)cc3)cc2C1=O	n	n	n	n	n	n	x	x	x
O=C(CSc1ncccn1)Nc1ncc(C(F)(F)F)cc1Cl	n	n	n	n	n	n	x	x	x
COc1cccc(C2=NN(S(C)(=O)=O)C(c3cccs3)C2)c1 (centres undefined)	n	n	n	n	n	n	x	x	x
CCC(NC(=O)c1ccccc1NC(=O)c1ccco1)C(=O)NC1CCCCC1 (centres undefined)	x	n	n	x	25	2076	n	n	n
O=C1c2ccccc2-c2n[nH]c(=O)c3ccc(N4CCCCC4)c1c23	n	n	n	n	n	n	x	x	x
Cc1ccc(-n2c(SCC(=O)Nc3cc(S(=O)(=O)N4CCOCC4)ccc3Cl)nc3ccccc3c2=O)cc1	n	n	n	n	n	n	x	x	x
CSc1cnn(-c2ccccc2)c(=O)c1SC	x	106	152	x	121	3988	99	68	68
CCCc1nc2ccccc2c(C(=O)OC(C)C(=O)NCc2ccc3c(c2)OCO3)c1CC (centres undefined)	n	n	n	n	n	n	x	x	x
C#CCNC(=O)C1=C[C@H](c2ccc(Br)cc2)C[C@H](OCCCCO)O1	n	n	n	n	n	n	x	x	x
O=C(O[C@@H]1OC2COC(=O)c3cc(O)c(O)c(O)c3-c3c(cc(O)c(O)c3O)C(=O)O[C@@H]([C@H]1O)[C@@H]2O)c1cc(O)c(O)c(O)c1	n	n	n	n	24.5	n	n	n	n
Cc1ccccc1OCc1nc2ccccc2[nH]1	n	n	n	n	n	n	x	x	x
Cc1cc(C)c2c(=O)[nH]c(SCC(=O)NCc3ccccc3)nc2n1	x	n	n	x	n	n	x	x	x
COCCNc1nc2ccccc2nc1NS(=O)(=O)c1ccc(C)cc1C	x	n	n	x	23	2002	24	n	n
COc1ccc(-c2nnc(Nc3ccc(S(=O)(=O)Nc4nccs4)cc3)c3ccccc23)cc1	n	55	47	n	n	n	35	25	24
COc1ccc(NC(=O)CSc2c3c(nc4cc(Cl)ccc24)CCCC3)cc1OC	n	n	n	n	n	n	x	x	x
NCCCC[C@H](N)c1nnc([C@H](CCC(=O)O)NC(=O)C2CCNCC2)o1	n	n	n	n	n	n	x	x	x
CCC(OC(=O)c1cc2sccc2n1C)C(=O)NCc1ccco1 (centres undefined)	x	31	n	x	n	n	n	25	26
